Reference: PubChem BioAssay AID720706 (Broad Institute, 2013)
About 5,500 (1.6%) of roughly 350,000 compounds were called active.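 Rule for the calls: active = significant combined selectivity score with lowered wild-type GFP, culture density cut under 30%, mutant RFP and density less affected; inactive = any of these conditions unmet.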 This excerpt belongs to a sample that is enriched for actives.

Assay: GFP drop in mixed WT/humanized-ribosome E. coli culture – GFP/RFP fluorescence, OD600, single point, bacterial rRNA inhibitor project, primary screen (AID 720706)
Conditions: E. coli WT GFP vs humanized-ribosome RFP mutants, 24 h; GFP signal change (wild-type ribosome): stronger effect = lower value, DMSO median 0, no signal -100; OD600 change: measured here: OD600 growth, DMSO median 0, no signal -100; RFP signal change: measured here: RFP humanized mutant strains, DMSO median 0, no signal -100, concentration not given here

SMILES	GFP signal change (wild-type ribosome)	OD600 change	RFP signal change
C[C@H](CO)N1C[C@H](C)[C@H](CN(C)CC2CCCCC2)Oc2ccc(NC(=O)CCCCCC(=O)Nc3ccccc3N)cc2C1=O	3.67% (inactive)	1.29%	2.33%
O=C(C[C@H]1C[C@H]2c3cc(NC(=O)C4CCOCC4)ccc3O[C@H]2[C@@H](CO)O1)NCC1CC1	2.89% (inactive)	8.38%	-2.18%
Clc1ccc(C[n+]2cc(-c3ccc(Cl)cc3)n3c2CCC3)cc1	-41.8% (inactive)	-50.2%	-12.3%
CCOc1cc(NS(=O)(=O)c2ccc(OC)cc2)c(OCC)cc1NC(C)=O	12.2% (inactive)	0.765%	1.03%
C[C@@H](C(=O)N(C)C[C@H]1OCc2ccccc2-c2c(n(C)c3ccccc23)C(=O)N([C@@H](C)CO)C[C@@H]1C)c1ccccc1	-2.7% (inactive)	-4.37%	3.17%
COCC#Cc1ccc2c(c1)O[C@H](CN(C)Cc1ccc3c(c1)OCO3)[C@H](C)CN([C@H](C)CO)S2(=O)=O	-2.4% (inactive)	-9.34%	-0.135%
COc1ccc(CN(C)C[C@@H]2OCCCC[C@H](C)Oc3ccc(NS(=O)(=O)c4cccs4)cc3C(=O)N([C@H](C)CO)C[C@@H]2C)cc1	1.91% (inactive)	-7.75%	1.8%
O=C(C[C@H]1C=C[C@H](NC(=O)C2CCOCC2)[C@@H](CO)O1)NCC1CC1	-0.532% (inactive)	2.38%	0.125%
O=C(C1CCCC1)N1CC(=O)N2[C@H](CO)[C@H](c3ccc(Br)cc3)[C@@H]2C1	-0.977% (inactive)	-0.944%	0.246%
CO[C@@H]1CN(C)C(=O)c2ccc(NC(=O)NC(C)C)cc2OC[C@@H](C)N(C)C[C@H]1C	2.58% (inactive)	9.18%	2.18%
CC(=O)N1CCC(N(C(=O)Nc2ccc(Cl)cc2)C(C)C)CC1	-25.5% (active)	-18%	-0.55%
CCCC#Cc1ccc([C@H]2[C@@H](CO)N3CCCCN(S(=O)(=O)Cc4ccccc4)C[C@H]23)cc1	-54.1% (inactive)	-75.8%	-7.77%
CCOc1ccccc1NC(=S)C(=C([O-])c1ccc2c(c1)OCCO2)[n+]1ccc(CC)cc1	-17.2% (active)	-16.2%	11.5%
O=C1Oc2ccccc2C(=O)/C1=C/c1ccccc1O	-24% (active)	-16.1%	-3.67%
CN(c1cccc(NC(=O)c2ccc(CN3CCc4ccccc4C3)cc2)c1)S(C)(=O)=O	-21.5% (active)	-11.3%	-3.92%
COc1ccc(CN2CCCCN3[C@H](C2)[C@H](c2ccc(-c4ccc(OC)cc4)cc2)[C@@H]3CO)cc1	0.651% (inactive)	2.56%	3.41%
O=S(=O)(NCCc1ccc(F)cc1)c1cccc2cccnc12	-26.1% (inactive)	-23%	-1.09%
NC(=O)c1ccc(NC(=O)COC(=O)c2c3c(nc4ccccc24)/C(=C\c2ccc4c(c2)OCO4)CCC3)cc1	55.8% (inactive)	-19.8%	1.2%
CO[C@@H]1CN(C)C(=O)c2cc(NC(=O)C3CC3)ccc2OC[C@@H](C)N(C(=O)NC(C)C)C[C@@H]1C	2.5% (inactive)	1.51%	-0.768%
O=c1ccc2cc(S(=O)(=O)Nc3ccccc3F)ccc2o1	6.96% (inactive)	12.1%	8.39%

SMILES	GFP signal change (wild-type ribosome)	OD600 change	RFP signal change
C[C@@H]1CN([C@H](C)CO)C(=O)c2cc(-c3cccc(F)c3)cnc2O[C@@H]1CN(C)C	2.27% (inactive)	6.45%	-2.92%
COc1cccc(OC)c1C(=O)N1CCN(Cc2ccccc2F)CC1	11.6% (inactive)	16.8%	0.962%
O=C(NCCc1csc(-c2ccccc2)n1)c1ccccc1F	-24.5% (active)	-9.12%	10.4%
CCn1c(SCC(=O)Nc2nccs2)nnc1-c1ccco1	10.8% (inactive)	0.14%	0.233%
CC(C)NC(=O)N(C)C[C@H]1Oc2ccc(N)cc2C(=O)N(C)C[C@@H]1C	0.734% (inactive)	6.88%	-0.42%
O=C(Nc1ccccc1F)N1CC(=O)N2[C@H](C1)[C@H](c1ccc(C#Cc3ccc(F)cc3)cc1)[C@@H]2CO	-2.23% (inactive)	-44.6%	20.2%
O=c1[nH]c(CSc2ccccc2)nc2c1oc1ccccc12	4.21% (inactive)	3%	-8.61%
COc1ccc(NC(=O)N(C)C[C@H]2OCCCC[C@H](C)Oc3ccc(NC(=O)NC4CCCCC4)cc3C(=O)N([C@@H](C)CO)C[C@@H]2C)cc1	1.21% (inactive)	2.03%	2.63%
CC(=O)Nc1ccc(NC(=O)C2CCCN(S(=O)(=O)c3ccc(Cl)cc3)C2)cc1 (stereo not given)	6.79% (inactive)	9.12%	-1.21%
C[C@H]1CCCCO[C@H](CN(C)C(=O)Nc2ccccc2)[C@@H](C)CN([C@@H](C)CO)C(=O)c2cc(NC(=O)c3ccncc3)ccc2O1	-0.767% (inactive)	-2.38%	-0.401%
C[C@H]1CN(C)C(=O)c2cccc(N(C)C)c2O[C@@H]1CN(C)C	-0.435% (inactive)	5.4%	-1.5%
Cc1ccc(S(=O)(=O)N2CC(O)C[C@H]2C(=O)OCC(=O)Nc2ccc(N3CCOCC3)cc2)cc1C (stereo not given in full)	4.3% (inactive)	7.03%	2.94%
O=C(NCC[C@H]1CC[C@H](NC(=O)C2CC2)[C@@H](CO)O1)c1cc(Cl)cc(Cl)c1	-1.63% (inactive)	-6.47%	-0.371%
O=C(NNC(=O)C1C2CCC(C2)C1C(=O)O)c1ccc(Cl)cc1 (stereo not given)	1.61% (inactive)	3.63%	-0.52%
O=C(NCc1nnnn1-c1ccc(Cl)cc1)c1ccc([N+](=O)[O-])o1	-23% (active)	2.62%	-4.79%
CC(CC(=O)O)C(=O)c1ccc(Cl)c([N+](=O)[O-])c1 (stereo not given)	10.7% (inactive)	9.82%	-3.76%
CC(C)=N/N=C1/NC(=O)C(Cc2ccccc2)S1 (stereo not given)	5.19% (inactive)	0.06%	4.42%
Cc1ccc(-c2ccc([C@H]3[C@H](CO)N4C(=O)CN(S(=O)(=O)c5cccc(F)c5)C[C@@H]34)cc2)cc1	-2.35% (inactive)	-0.94%	0.984%
CCNC(=O)[C@H]1[C@H](CO)[C@H]2Cn3c(cccc3=O)[C@@H]1N2Cc1cc(F)ccc1F	0.156% (inactive)	3.74%	1%
CO[C@@H]1CN(C)C(=O)c2cc(NC(=O)C3CCCC3)ccc2OC[C@@H](C)N(C(=O)Nc2ccc(C(F)(F)F)cc2)C[C@H]1C	-37.8% (active)	-17.8%	-5.86%
